# PubChem BioAssay (EPA / NIEHS)
# Records with an inconclusive call do not appear. Calls of active or inactive are those of the source. Rule for the calls, unless noted: active = hit-call score of the fitted dose curve at least 0.9, where 1 is the maximum; inactive = score below 0.9.
# Tests used:
# [1] = read-out: Monokine induced gamma interferon (MIG), CXCL9 (gene 4283); test: BSK_3C_MIG: BioMAP Diversity Plus: 3C Assay for Monokine induced gamma interferon (MIG) Biomarker Activity (AID 2283021); conditions: primary human endothelial cells (HUVEC); actives raise or lower the signal;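 for AC50: MIG protein level measured by immunoassay in the treated endothelial cultures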
# Method in brief: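 Read-out is ELISA detection of MIG on human umbilical vein endothelial cells, taken 24 h after dosing. Gain or loss of signal was scored relative to DMSO controls using bidirectional curve fitting.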
# [2] = molecular target: human Vitamin D Receptor (VDR), VDR (gene 7421) (UniProt P11473); test: ATG_VDR_TRANS: Attagene TRANS-FACTORIAL HepG2 Assay for human Vitamin D Receptor (VDR) (AID 2283022; active = hit-call score of the fitted dose curve at least 0.9, where 1 is the maximum)
# Method in brief: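 RT-PCR/capillary electrophoresis read-out of reporter mRNA induction in transiently transfected HepG2; 24 h dosing; chimeric NR-Gal4 (TRANS format); gain-of-signal fit against DMSO baseline.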
# [3] = BSK_3C_SRB: Viability Assessment in the BioMAP Diversity Plus: 3C Assay (AID 2283023); conditions: primary human endothelial cells (HUVEC);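 note: fitted both ways against DMSO so a hit may be signal rise or drop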
# Method in brief: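 HUVEC, 24 h post-dose; 10% TCA fix, 0.1% SRB stain, A560 nm. Bidirectional curve fit vs DMSO negative control.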
# [4] = read-out: Matrix Metallopeptidase 1 (MMP1), MMP1 (gene 4312); test: BSK_BE3C_MMP1: BioMAP Diversity Plus: BE3C Assay for Matrix Metallopeptidase 1 (MMP1) Biomarker Activity (AID 2283024); conditions: primary human bronchial epithelial cells; actives raise or lower the signal
# Method in brief: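 Human bronchial epithelial cells (BE3C system) exposed to compound for 24 h; MMP1 then quantified by ELISA. Activity was fitted in both directions relative to DMSO.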
# [5] = BSK_3C_Vis: BioMAP Diversity Plus: 3C Assay for Morphology Visualization (AID 2283025); conditions: primary human endothelial cells (HUVEC);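 note: fitted both ways so gain or loss versus DMSO counts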;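 for AC50: light microscopy image of cell morphology used as background control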
# Method in brief: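 Chemicals were added to primary human umbilical vein endothelium, cells were incubated 24 h, and morphology was then visualized by light microscopy. Gain or loss of signal was fitted bidirectionally relative to DMSO.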
# [6] = read-out: Pselectin, SELP (gene 6403); test: BSK_4H_Pselectin: BioMAP Diversity Plus: 4H Assay for Pselectin Biomarker Activity (AID 2283026); conditions: primary human endothelial cells (HUVEC); actives raise or lower the signal
# Method in brief: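 ELISA read-out of P-selectin on human umbilical vein endothelium after 24 h of dosing. Values derive from bidirectional fitting relative to DMSO. Parallel SRB protein staining flagged overt cytotoxicity.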
# [7] = BSK_4H_SRB: Viability Assessment in the BioMAP Diversity Plus: 4H Assay (AID 2283027); conditions: primary human endothelial cells (HUVEC);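 note: cells exposed to compound for 24 h before staining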;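 for AC50: curves fitted both ways versus DMSO so AC50 may be loss or gain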
# Method in brief: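 Human umbilical vein endothelial cells were dosed with chemical and, after 24 h, fixed with 10% TCA, stained with 0.1% sulforhodamine B, and read at 560 nm to give total protein as a cytotoxicity measure. Bidirectional fitting relative to DMSO control.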
# [8] = read-out: Thrombomodulin, THBD (gene 7056); test: BSK_3C_Thrombomodulin: BioMAP Diversity Plus: 3C Assay for Thrombomodulin Biomarker Activity (AID 2283029); conditions: primary human endothelial cells (HUVEC); actives raise or lower the signal
# Method in brief: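 Read-out is ELISA of thrombomodulin on human umbilical vein endothelium 24 h after chemical dosing. Gain or loss of signal is scored relative to DMSO. Overt cytotoxicity is checked in parallel cultures by sulforhodamine B staining.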
# [9] = read-out: Urokinase-type plasminogen activator receptor (uPAR), PLAUR (gene 5329); test: BSK_4H_uPAR: BioMAP Diversity Plus: 4H Assay for Urokinase-type plasminogen activator receptor (uPAR) Biomarker Activity (AID 2283030); conditions: primary human endothelial cells (HUVEC); actives raise or lower the signal
# Method in brief: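 HUVEC, 24 h post-dose; uPAR by ELISA; bidirectional fit vs DMSO baseline.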
# [10] = read-out: Vascular endothelial growth factor receptor 2 (Homo sapiens) (UniProt P35968); test: BSK_4H_VEGFRII: BioMAP Diversity Plus: 4H Assay for Vascular endothelial growth factor receptor 2 (VEGFR2) Biomarker Activity (AID 2283031); conditions: primary human endothelial cells (HUVEC); actives raise or lower the signal
# Method in brief: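 HUVEC (human primary), 4H system; 24 h post-dose; VEGFRII by ELISA; bidirectional curve fit vs DMSO baseline; gain or loss of signal scored.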
# [11] = read-out: Human Leukocyte Antigen - DR isotype (HLADR), HLA-DRA (gene 3122); test: BSK_BE3C_HLADR: BioMAP Diversity Plus: BE3C Assay for Human Leukocyte Antigen - DR isotype (HLADR) Biomarker Activity (AID 2283032); conditions: primary human bronchial epithelial cells; actives raise or lower the signal
# Method in brief: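 ELISA read-out of HLA-DR on human lung bronchial epithelial primary cells, measured 24 h post-dosing. Both increases and decreases were scored relative to DMSO vehicle.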
# [12] = read-out: Vascular cell adhesion molecule 1 (VCAM1), VCAM1 (gene 7412); test: BSK_4H_VCAM1: BioMAP Diversity Plus: 4H Assay for Vascular cell adhesion molecule 1 (VCAM1) Biomarker Activity (AID 2283033); conditions: primary human endothelial cells (HUVEC); actives raise or lower the signal;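 for outcome: cell-surface VCAM-1 protein measured by ELISA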
# Method in brief: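 ELISA read-out of VCAM-1 on human umbilical vein endothelium 24 hours after chemical dosing; gain or loss of signal was fitted relative to DMSO, with sulforhodamine B staining of parallel cultures flagging overt cytotoxicity.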
# [13] = read-out: Interferon-gamma inducible Protein 10 (IP10), CXCL10 (gene 3627); test: BSK_BE3C_IP10: BioMAP Diversity Plus: BE3C Assay for Interferon-gamma inducible Protein 10 (IP10) Biomarker Activity (AID 2283034); conditions: primary human bronchial epithelial cells; actives raise or lower the signal
# Method in brief: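 Chemical is dosed onto human lung bronchial epithelial primary cells, cultures are incubated 24 h, and IP-10 is then quantified by ELISA. Gain or loss of signal is fitted in both directions relative to DMSO.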
# [14] = read-out: Monokine induced gamma interferon (MIG), CXCL9 (gene 4283); test: BSK_BE3C_MIG: BioMAP Diversity Plus: BE3C Assay for Monokine induced gamma interferon (MIG) Biomarker Activity (AID 2283035); conditions: primary human bronchial epithelial cells; actives raise or lower the signal;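 note: MIG protein measured by ELISA in BE3C cultures after 24 h of dosing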
# Method in brief: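 ELISA read-out of MIG in human lung bronchial epithelial primary cultures, 24 h post-dosing. Bidirectional curve fit vs DMSO baseline.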
# [15] = read-out: Transforming growth factor beta 1 (TGFb1), TGFB1 (gene 7040); test: BSK_BE3C_TGFb1: BioMAP Diversity Plus: BE3C Assay for Transforming growth factor beta 1 (TGFb1) Biomarker Activity (AID 2283036;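 note: TGF-b1 protein level measured by ELISA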); conditions: primary human bronchial epithelial cells; actives raise or lower the signal
# Method in brief: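 Primary human lung bronchial epithelial cells; compound exposure 24 h; TGF-b1 by ELISA; bidirectional fit, DMSO baseline. Parallel SRB total-protein staining for cytotoxicity.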
# [16] = read-out: Plasminogen activator inhibitor-1 (PAI1), SERPINE1 (gene 5054); test: BSK_BE3C_PAI1: BioMAP Diversity Plus: BE3C Assay for Plasminogen activator inhibitor-1 (PAI1) Biomarker Activity (AID 2283037); conditions: primary human bronchial epithelial cells; actives raise or lower the signal
# Method in brief: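 Primary human lung bronchial epithelial cells; chemical dosing; 24 h; PAI-1 measured by ELISA; bidirectional fit referenced to DMSO as negative control.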
# [17] = read-out: urokinase plasminogen activator (uPA), PLAU (gene 5328); test: BSK_BE3C_uPA: BioMAP Diversity Plus: BE3C Assay for urokinase plasminogen activator (uPA) Biomarker Activity (AID 2283038); conditions: primary human bronchial epithelial cells; actives raise or lower the signal;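 note: uPA protein level quantified by ELISA in cell cultures; uPA read one day after compound addition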
# Method in brief: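 ELISA read-out of uPA in human lung primary bronchial epithelial cultures, 24 h post-dosing. Gain or loss of signal fitted bidirectionally relative to DMSO baseline; cytotoxicity checked in parallel cultures via SRB total protein stain.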
# [18] = read-out: Urokinase-type plasminogen activator receptor (uPAR), PLAUR (gene 5329); test: BSK_BE3C_uPAR: BioMAP Diversity Plus: BE3C Assay for Urokinase-type plasminogen activator receptor (uPAR) Biomarker Activity (AID 2283039); conditions: primary human bronchial epithelial cells; actives raise or lower the signal;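 note: uPAR protein level measured by ELISA on the cells; cells exposed to compound for one day before measurement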
# Method in brief: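 Human bronchial epithelial primary cells; chemical exposure 24 h; uPAR by ELISA; bidirectional fit vs DMSO control.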
# [19] = BSK_BE3C_SRB: Viability Assessment in the BioMAP Diversity Plus: BE3C Assay (AID 2283028); conditions: primary human bronchial epithelial cells
# Method in brief: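 Primary human bronchial epithelium; chemical dosing, 24 h; 10% TCA fix, 0.1% SRB stain, A560; bidirectional fit vs DMSO baseline.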
# [20] = read-out: Interleukin-6 (IL6), IL6 (gene 3569); test: BSK_CASM3C_IL6: BioMAP Diversity Plus: CASM3C Assay for Interleukin-6 (IL6) Biomarker Activity for (AID 2283040); conditions: primary human coronary artery smooth muscle cells; actives raise or lower the signal
# human Vitamin D Receptor (VDR), VDR (gene 7421), sequence (P11473 whole entry, looked up, the tested form may be a part): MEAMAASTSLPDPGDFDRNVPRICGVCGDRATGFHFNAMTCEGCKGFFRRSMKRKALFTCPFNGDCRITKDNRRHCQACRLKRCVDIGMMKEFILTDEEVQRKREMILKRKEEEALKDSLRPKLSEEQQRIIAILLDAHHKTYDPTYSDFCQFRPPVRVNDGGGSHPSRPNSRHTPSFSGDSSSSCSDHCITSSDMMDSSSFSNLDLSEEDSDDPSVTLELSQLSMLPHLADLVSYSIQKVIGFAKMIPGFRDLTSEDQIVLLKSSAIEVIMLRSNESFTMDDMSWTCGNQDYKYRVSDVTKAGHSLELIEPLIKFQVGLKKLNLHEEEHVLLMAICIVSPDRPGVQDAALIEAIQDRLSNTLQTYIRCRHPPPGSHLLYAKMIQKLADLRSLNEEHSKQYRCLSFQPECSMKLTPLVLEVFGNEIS
structure (smiles),measurement,setting,value
Oc1ccc(-c2ccccc2)cc1,outcome,[1],inactive
same,outcome,[2],inactive
same,outcome,[3],inactive
same,outcome,[4],inactive
same,outcome,[5],inactive
same,outcome,[6],inactive
same,outcome,[7],inactive
same,outcome,[8],inactive
same,outcome,[9],inactive
same,outcome,[10],inactive
same,outcome,[11],inactive
same,outcome,[12],inactive
same,outcome,[13],inactive
same,outcome,[14],inactive
same,outcome,[15],inactive
same,outcome,[16],inactive
same,outcome,[17],inactive
same,outcome,[18],inactive
CCNc1nc(NC(C)(C)C)nc(SC)n1,outcome,[1],inactive
same,outcome,[2],inactive
same,outcome,[3],inactive
same,outcome,[4],inactive
same,outcome,[5],inactive
same,outcome,[6],inactive
same,outcome,[7],inactive
same,outcome,[19],inactive
same,outcome,[8],inactive
same,outcome,[9],inactive
same,outcome,[11],inactive
same,outcome,[12],inactive
same,outcome,[13],inactive
same,outcome,[14],inactive
same,outcome,[15],inactive
same,outcome,[16],inactive
same,outcome,[17],inactive
same,outcome,[18],inactive
same,outcome,[20],inactive
CN(C)N=O,outcome,[1],inactive
same,outcome,[2],inactive
same,outcome,[3],inactive
same,outcome,[4],inactive
same,outcome,[5],inactive
same,outcome,[6],inactive
same,outcome,[7],inactive
same,outcome,[8],inactive
same,outcome,[9],inactive
same,outcome,[10],inactive
same,outcome,[11],inactive
same,outcome,[12],inactive
same,outcome,[13],inactive
same,outcome,[14],inactive
same,outcome,[15],inactive
same,outcome,[16],inactive
same,outcome,[17],inactive
same,outcome,[18],inactive
same,outcome,[20],inactive
ClC1(Cl)C2(Cl)C3(Cl)C4(Cl)C(Cl)(Cl)C5(Cl)C3(Cl)C1(Cl)C5(Cl)C24Cl (stereo not drawn),outcome,[1],inactive
same,outcome,[2],inactive
same,outcome,[3],inactive
same,outcome,[4],inactive
same,outcome,[5],inactive
same,outcome,[6],inactive
same,outcome,[7],inactive
same,outcome,[8],inactive
same,outcome,[9],inactive
same,outcome,[10],inactive
same,outcome,[11],inactive
same,outcome,[12],inactive
same,outcome,[13],inactive
same,outcome,[14],inactive
same,outcome,[15],inactive
same,outcome,[16],inactive
same,outcome,[17],inactive
same,outcome,[18],inactive
same,outcome,[20],inactive
O=C1C(Cl)=C(Cl)C(=O)c2ccccc21,outcome,[2],inactive
CC(C)(C)c1cc(O)ccc1O,AC50,[1],37 µM (active)
same,outcome,[3],inactive
same,AC50,[4],8.5 µM (active)
same,AC50,[5],39 µM (active)
same,AC50,[6],20 µM (active)
same,AC50,[7],28.1 µM (active)
same,outcome,[19],inactive
same,AC50,[8],33.5 µM (active)
same,outcome,[9],inactive
same,outcome,[10],inactive
same,AC50,[11],18.3 µM (active)
same,AC50,[12],23.2 µM (active)
same,AC50,[13],26.9 µM (active)
same,outcome,[14],inactive
same,outcome,[15],inactive
same,AC50,[16],14 µM (active)
same,outcome,[17],inactive
same,outcome,[18],inactive
same,outcome,[20],inactive
Nc1cccc2ccccc12,outcome,[1],inactive
same,outcome,[3],inactive
same,outcome,[4],inactive
same,outcome,[5],inactive
same,outcome,[6],inactive
same,outcome,[7],inactive
same,outcome,[19],inactive
same,outcome,[8],inactive
same,outcome,[9],inactive
same,outcome,[11],inactive
same,outcome,[12],inactive
same,AC50,[13],20 µM (active)
same,outcome,[14],inactive
same,outcome,[15],inactive
same,outcome,[16],inactive
same,outcome,[17],inactive
same,outcome,[18],inactive
same,outcome,[20],inactive
